# Measured values: publication PMC9911399, “Two distinct binding modes provide the RNA-binding protein RbFox with extraordinary sequence specificity”
# Substitutions are numbered along the chain they refer to; changes in the protein carry UniProt numbers. In all, about 16,000 sequences were measured (“ka relative to ugcaugu”: median about 0.0091, highest 2% from about 0.032 on). The entries come from a sample that favours the highest values as a whole.
# T1: RBFOX1 RRM (Homo sapiens, UniProt Q9NWB1 109-208)
# T1 sequence: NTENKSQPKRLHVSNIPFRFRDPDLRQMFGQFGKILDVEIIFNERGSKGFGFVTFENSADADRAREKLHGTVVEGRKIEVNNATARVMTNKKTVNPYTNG
# B1: CUGUAGC (DNA:RNA)
# RNA: GGGAGACCGGAAUUCAGAUUGUCCCUGUAGCUUAAAUCCCGUCGUAGCCACCA
# DNA 1: CAATCTGAATTCCGGTCTCCC
# DNA 2: TGGTGGCTACGACGGGATT
# B2: CGCACUC (DNA:RNA)
# RNA: B1 RNA with U26G, G27C, U28A, A29C, G30U
# DNA 1: CAATCTGAATTCCGGTCTCCC
# DNA 2: TGGTGGCTACGACGGGATT
# B3: AAGUAUU (DNA:RNA)
# RNA: B1 RNA with C25A, U26A, G30U, C31U
# DNA 1: CAATCTGAATTCCGGTCTCCC
# DNA 2: TGGTGGCTACGACGGGATT
# B4: CCUAUCU (DNA:RNA)
# RNA: B1 RNA with U26C, G27U, U28A, A29U, G30C, C31U
# DNA 1: CAATCTGAATTCCGGTCTCCC
# DNA 2: TGGTGGCTACGACGGGATT
# B5: UCGUAUU (DNA:RNA)
# RNA: B1 RNA with C25U, U26C, G30U, C31U
# DNA 1: CAATCTGAATTCCGGTCTCCC
# DNA 2: TGGTGGCTACGACGGGATT
# B6: AAACUUG (DNA:RNA)
# RNA: GGGAGACCGGAAUUCAGAUUGUCCAAACUUGUUAAAUCCCGUCGUAGCCACCA
# DNA 1: CAATCTGAATTCCGGTCTCCC
# DNA 2: TGGTGGCTACGACGGGATT
# B7: CUCACCC (DNA:RNA)
# RNA: B1 RNA with G27C, U28A, A29C, G30C
# DNA 1: CAATCTGAATTCCGGTCTCCC
# DNA 2: TGGTGGCTACGACGGGATT
# B8: AACGCAA (DNA:RNA)
# RNA: B6 RNA with A27C, C28G, U29C, U30A, G31A
# DNA 1: CAATCTGAATTCCGGTCTCCC
# DNA 2: TGGTGGCTACGACGGGATT
# B9: CCUCACG (DNA:RNA)
# RNA: B6 RNA with A25C, A26C, A27U, U29A, U30C
# DNA 1: CAATCTGAATTCCGGTCTCCC
# DNA 2: TGGTGGCTACGACGGGATT
# B10: CAAGGGU (DNA:RNA)
# RNA: B6 RNA with A25C, C28G, U29G, U30G, G31U
# DNA 1: CAATCTGAATTCCGGTCTCCC
# DNA 2: TGGTGGCTACGACGGGATT
# B11: UUCUGAA (DNA:RNA)
# RNA: B1 RNA with C25U, G27C, A29G, G30A, C31A
# DNA 1: CAATCTGAATTCCGGTCTCCC
# DNA 2: TGGTGGCTACGACGGGATT
# B12: UUUCUGA (DNA:RNA)
# RNA: B6 RNA with A25U, A26U, A27U, U30G, G31A
# DNA 1: CAATCTGAATTCCGGTCTCCC
# DNA 2: TGGTGGCTACGACGGGATT
# B13: UCCUUGA (DNA:RNA)
# RNA: B1 RNA with C25U, U26C, G27C, A29U, C31A
# DNA 1: CAATCTGAATTCCGGTCTCCC
# DNA 2: TGGTGGCTACGACGGGATT
# B14: UUGAGUG (DNA:RNA)
# RNA: B6 RNA with A25U, A26U, A27G, C28A, U29G
# DNA 1: CAATCTGAATTCCGGTCTCCC
# DNA 2: TGGTGGCTACGACGGGATT
# B15: UUGUUGA (DNA:RNA)
# RNA: B1 RNA with C25U, A29U, C31A
# DNA 1: CAATCTGAATTCCGGTCTCCC
# DNA 2: TGGTGGCTACGACGGGATT
# B16: UUGAGUC (DNA:RNA)
# RNA: B1 RNA with C25U, U28A, A29G, G30U
# DNA 1: CAATCTGAATTCCGGTCTCCC
# DNA 2: TGGTGGCTACGACGGGATT
# B17: UUGAUCC (DNA:RNA)
# RNA: B1 RNA with C25U, U28A, A29U, G30C
# DNA 1: CAATCTGAATTCCGGTCTCCC
# DNA 2: TGGTGGCTACGACGGGATT
# B18: UUGAUGA (DNA:RNA)
# RNA: B1 RNA with C25U, U28A, A29U, C31A
# DNA 1: CAATCTGAATTCCGGTCTCCC
# DNA 2: TGGTGGCTACGACGGGATT
# B19: UUUCAGA (DNA:RNA)
# RNA: B1 RNA with C25U, G27U, U28C, C31A
# DNA 1: CAATCTGAATTCCGGTCTCCC
# DNA 2: TGGTGGCTACGACGGGATT
# B20: UUGAUUG (DNA:RNA)
# RNA: B6 RNA with A25U, A26U, A27G, C28A
# DNA 1: CAATCTGAATTCCGGTCTCCC
# DNA 2: TGGTGGCTACGACGGGATT
# B21: UUGAUUC (DNA:RNA)
# RNA: B1 RNA with C25U, U28A, A29U, G30U
# DNA 1: CAATCTGAATTCCGGTCTCCC
# DNA 2: TGGTGGCTACGACGGGATT
# B22: UUGAGAG (DNA:RNA)
# RNA: B1 RNA with C25U, U28A, A29G, G30A, C31G
# DNA 1: CAATCTGAATTCCGGTCTCCC
# DNA 2: TGGTGGCTACGACGGGATT
# B23: UCUCAAG (DNA:RNA)
# RNA: B6 RNA with A25U, A26C, A27U, U29A, U30A
# DNA 1: CAATCTGAATTCCGGTCTCCC
# DNA 2: TGGTGGCTACGACGGGATT
# B24: UCUUGAA (DNA:RNA)
# RNA: B1 RNA with C25U, U26C, G27U, A29G, G30A, C31A
# DNA 1: CAATCTGAATTCCGGTCTCCC
# DNA 2: TGGTGGCTACGACGGGATT
# B25: CUGUACU (DNA:RNA)
# RNA: B1 RNA with G30C, C31U
# DNA 1: CAATCTGAATTCCGGTCTCCC
# DNA 2: TGGTGGCTACGACGGGATT
# B26: UAUUACG (DNA:RNA)
# RNA: B6 RNA with A25U, A27U, C28U, U29A, U30C
# DNA 1: CAATCTGAATTCCGGTCTCCC
# DNA 2: TGGTGGCTACGACGGGATT
# B27: ACCUGUG (DNA:RNA)
# RNA: B6 RNA with A26C, A27C, C28U, U29G
# DNA 1: CAATCTGAATTCCGGTCTCCC
# DNA 2: TGGTGGCTACGACGGGATT
# B28: GAUAUAG (DNA:RNA)
# RNA: B6 RNA with A25G, A27U, C28A, U30A
# DNA 1: CAATCTGAATTCCGGTCTCCC
# DNA 2: TGGTGGCTACGACGGGATT
# B29: CUUAACU (DNA:RNA)
# RNA: B1 RNA with G27U, U28A, G30C, C31U
# DNA 1: CAATCTGAATTCCGGTCTCCC
# DNA 2: TGGTGGCTACGACGGGATT
# B30: AAGGGCU (DNA:RNA)
# RNA: B6 RNA with A27G, C28G, U29G, U30C, G31U
# DNA 1: CAATCTGAATTCCGGTCTCCC
# DNA 2: TGGTGGCTACGACGGGATT
# B31: UUGAAUC (DNA:RNA)
# RNA: B1 RNA with C25U, U28A, G30U
# DNA 1: CAATCTGAATTCCGGTCTCCC
# DNA 2: TGGTGGCTACGACGGGATT
# B32: UUAAAUG (DNA:RNA)
# RNA: B6 RNA with A25U, A26U, C28A, U29A
# DNA 1: CAATCTGAATTCCGGTCTCCC
# DNA 2: TGGTGGCTACGACGGGATT
# B33: UUGAAUG (DNA:RNA)
# RNA: B1 RNA with C25U, U28A, G30U, C31G
# DNA 1: CAATCTGAATTCCGGTCTCCC
# DNA 2: TGGTGGCTACGACGGGATT
# Target: T1, RBFOX1 RRM
# Assay: EMSA; HiTS-Eq, 1 nM pool, 10 min; buffer printed only for the single-RNA assays: 10 mM Tris pH 7.5, 150 mM NaCl, 3.4 mM EDTA, 0.001% NP-40, 30 C
# Settings: tags: His6 N-terminal (pET28a); label: 5' 32P
# Outline: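 A pool of RNA with 7 randomized nucleotides, 5′-radiolabelled and with DNA-annealed flanks, was equilibrated at 1 nM for 10 min in 50 µL with purified RbFox RRM, wild type or mutant, across increasing protein concentrations. Free RNA was separated by 8% native PAGE, excised, reverse-transcribed, barcoded by PCR and sequenced. Relative association constants were obtained from read-count changes of each RNA species versus the control reaction and normalised to the cognate motif.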
row,Binder,binding signal
1,B1,0.0127 KA relative to UGCAUGU
2,B2,0.00942 KA relative to UGCAUGU
3,B3,0.0026 KA relative to UGCAUGU
4,B4,0.00242 KA relative to UGCAUGU
5,B5,0.00649 KA relative to UGCAUGU
6,B6,0.0047 KA relative to UGCAUGU
7,B7,0.00285 KA relative to UGCAUGU
8,B8,0.00455 KA relative to UGCAUGU
9,B9,0.00492 KA relative to UGCAUGU
10,B10,0.00279 KA relative to UGCAUGU
11,B11,0.0233 KA relative to UGCAUGU
12,B12,0.0328 KA relative to UGCAUGU
13,B13,0.0113 KA relative to UGCAUGU
14,B14,0.0333 KA relative to UGCAUGU
15,B15,0.0329 KA relative to UGCAUGU
16,B16,0.0173 KA relative to UGCAUGU
17,B17,0.0141 KA relative to UGCAUGU

row,Binder,binding signal
1,B18,0.0228 KA relative to UGCAUGU
2,B19,0.0123 KA relative to UGCAUGU
3,B20,0.0356 KA relative to UGCAUGU
4,B21,0.0169 KA relative to UGCAUGU
5,B22,0.0165 KA relative to UGCAUGU
6,B23,0.00583 KA relative to UGCAUGU
7,B24,0.0145 KA relative to UGCAUGU
8,B25,0.00801 KA relative to UGCAUGU
9,B26,0.0123 KA relative to UGCAUGU
10,B27,0.00788 KA relative to UGCAUGU
11,B28,0.0101 KA relative to UGCAUGU
12,B29,0.0019 KA relative to UGCAUGU
13,B30,0.0102 KA relative to UGCAUGU
14,B31,0.0179 KA relative to UGCAUGU
15,B32,0.0123 KA relative to UGCAUGU
16,B33,0.037 KA relative to UGCAUGU
